IL1B secr inh = qHTS for Inhibitors of Inflammasome Signaling: IL-1-beta AlphaLISA Primary Screen. THP-1 LPS/ATP IL-1B secretion, AlphaLISA, 16 h; hits give low values. activity change, % at 57.5 µM. hit rate 4.7% among 360,000; in the data active means activity change below about -50%; inconclusive means mostly about -30% to -49%
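THP-1 cells pretreated 1 hr with compounds (up to 57.5 uM final), then stimulated with LPS (250 ng/mL final) plus ATP (1.25 mM final); secreted IL-1B measured by AlphaLISA after 16 hr, decreased signal indicating inhibition.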
RORg inh = qHTS for inhibitors of ROR gamma transcriptional activity | AID 2551, 2010 | Drosophila S2 Gal4-RORgamma UAS-luciferase reporter, 20 h | Potency, µM (titrated, usually from 53.6 µM), for inactives: top-dose activity change, negative = inhibition, most hits filed as inhibitors | Nuclear receptor ROR-gamma (Mus musculus), P51450 | hit rate 5.4% among 310,000; further: potency means the concentration at half of the fitted maximal effect; nearly all actives have a fitted effect of over 60% in size
Target sequence (P51450 whole entry, looked up, the tested form may be a part): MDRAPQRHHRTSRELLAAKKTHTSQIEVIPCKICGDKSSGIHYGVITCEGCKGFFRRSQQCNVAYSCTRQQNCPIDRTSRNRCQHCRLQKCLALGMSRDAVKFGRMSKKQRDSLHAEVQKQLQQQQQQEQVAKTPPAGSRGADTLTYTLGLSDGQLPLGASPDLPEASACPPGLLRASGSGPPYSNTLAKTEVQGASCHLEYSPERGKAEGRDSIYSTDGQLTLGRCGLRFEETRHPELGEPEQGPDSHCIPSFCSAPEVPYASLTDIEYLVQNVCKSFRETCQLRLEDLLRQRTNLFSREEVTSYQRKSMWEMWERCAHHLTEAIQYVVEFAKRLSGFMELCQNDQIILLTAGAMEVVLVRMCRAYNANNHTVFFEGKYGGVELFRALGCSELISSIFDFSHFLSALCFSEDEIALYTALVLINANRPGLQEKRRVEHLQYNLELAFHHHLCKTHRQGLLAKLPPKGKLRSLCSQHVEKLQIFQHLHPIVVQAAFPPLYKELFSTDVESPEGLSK
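Stable Schneider cell line, Gal4 DNA-binding domain fused to ROR gamma, UAS-luciferase. Cmpd 1 hr RT → CuSO4 700 uM final → 20 hr RT → luciferase reagent 10 min → luminescence.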
TDP1 cell CPT = qHTS for Inhibitors of human tyrosyl-DNA phosphodiesterase 1 (TDP1): qHTS in cells in presence of CPT. chicken DT40 Tdp1-/-;hTDP1 cells + 20 nM CPT, ATP luminescence, 48 h. Potency, µM (highest dose often 46.2 µM), for the others: at the top dose activity change, negative = growth inhibition, actives largely listed as inhibitors. hit rate 12% among 420,000. AID 686979, 2013; further: potency means the concentration at half of the fitted maximal effect; nearly all actives have a fitted effect of over 55% in size
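Chicken DT40 Tdp1-/- cells stably complemented with human TDP1 were seeded at 400 cells/well in medium containing 20 nM camptothecin, exposed to pin-transferred compounds, and grown at 37 °C for at least 48 hr. Viability was read as ATP luminescence.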
DT40 TDP1 no CPT = qHTS for Inhibitors of human tyrosyl-DNA phosphodiesterase 1 (TDP1): qHTS in cells in absence of CPT. AID 686978, 2013. DT40 Tdp1-/- hTDP1 cells, no CPT, ATP luminescence, 48 h. hit rate 15% among 420,000. Potency, µM (series often up to 46.2 µM), for inactives: top-dose activity change, negative = growth inhibition, most hits filed as inhibitors; further: potency means the concentration at half of the fitted maximal effect; nearly all actives have a fitted effect of over 55% in size
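Readout: luminescence from CellTiter-Glo after 30 min in the dark at RT. Cells: DT40 Tdp1-/- with stable hTDP1, 400/well. Exposure: compounds alone, ≥48 hr, 37 °C.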
ELG1 DNA repair = qHTS screen for small molecules that inhibit ELG1-dependent DNA repair in human embryonic kidney (HEK293T) cells expressing luciferase-tagged ELG1; HEK293T ELG1-luciferase reporter, luminescence, 16 h; DNA damage induced by 5-fluorouridine; Potency, µM (highest dose often 46.1 µM), without a hit: at the top dose activity change, negative = inhibition, hits mostly inhibitors; hit rate 2.3% among 330,000; further: potency means the concentration at half of the fitted maximal effect; nearly all actives have a fitted effect of over 55% in size
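Cells (2,000 per well) received 5-fluorouridine plus test compound or DMSO and were incubated 16 hr at 37 °C, 5% CO2. Luciferase activity was read by luminescence 30 min after ONE-Glo addition; signal suppression marked inhibition of damage-induced ELG1 function.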
VP16 counter = VP16 counterscreen qHTS for inhibitors of ROR gamma transcriptional activity | Drosophila S2 Gal4-VP16 UAS-luciferase, luminescence, 20 h | Potency, µM (series often up to 53.6 µM), for inactives: at the top dose activity, negative = inhibition, actives largely listed as inhibitors | hit rate 3.5% among 310,000;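 further: Gal4-VP16 expression switched on by copper sulfate through the metallothionein promoter; potency means the concentration at half of the fitted maximal effect; nearly all actives have a fitted effect of over 50% in size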
Active calls of the source: *; ? = inconclusive; / = not tested or not shown; [ ] = dose if it differs, or a comment. Compounds with a hit are over-represented: about 21% of the library has one in this group of screens. Unless noted, the call rests on the fitted dose curve; in most records, active means well fitted curve in the direction sought with a large enough effect; inconclusive means small, poorly fitted or top-dose-only effect, or another doubt; inactive means no such curve, though single readings can be large; an effect the other way counts as inactive or inconclusive. On the % scale 0 is the no-effect control and ±100 the full control effect.

SMILES	IL1B secr inh	RORg inh	TDP1 cell CPT	DT40 TDP1 no CPT	ELG1 DNA repair	VP16 counter
CC(OC(=O)c1ccc(Cl)nc1)C(=O)NCc1ccc2c(c1)OCO2 (configuration not stated)	10.4	/	3.7%	3.4%	2.3%	/
O=c1c(-c2cccs2)nc2cnc(N3CCNCC3)nc2n1-c1ccccc1	/	5.1%	?	?	/	-10.0%
CCOc1ccccc1NC(=O)Cn1c(=O)n(Cc2cccs2)c(=O)c2cccnc21	/	/	2.3%	-5.7%	/	/
O=S(=O)(c1ccc2c(Cl)cccc2c1)N1CCN(c2nc(-c3cccs3)nc3ccccc23)CC1	/	/	-3.1%	-9.8%	/	/
O=C(NCC(c1ccco1)N1CCc2ccccc21)c1ccccc1Br (configuration not stated)	-6.9	/	20.6µM*	?	-25.7%	/
CCCc1cc(=O)oc2cc(C)cc(OC(=O)c3ccco3)c12	-4.8	?	23.1µM*	18.4µM*	?	0.8%
NCCCN(Cc1ccc(Cl)c(Cl)c1)c1ccccn1	/	/	10µM*	8.91µM*	/	/
CN(C)S(=O)(=O)c1cc(NC(=O)COC(=O)C2CSC3(C)CCC(=O)N23)ccc1Cl (configuration not stated)	1.4	13.1%	-24.9%	-18.2%	6.3%	3.3%
COc1ccc(-n2nc3ccc(NC(=O)c4cccc(OCCC(C)C)c4)cc3n2)cc1	/	/	18.4µM*	7.31µM*	/	/
CCC(=O)N1CCCC(C(=O)c2ccc(-c3ccccc3)cc2)C1 (configuration not stated)	-68.1*	?	?	?	6.0%	-8.9%
CCc1c(C#N)sc(C(N)=O)c1CC	/	5.2%	-19.2%	?	10.3µM*	-5.6%
Cc1ccc2[nH]c(O)c(N=NC(=O)C(C)n3cnc4ccccc4c3=O)c2c1 (configuration not stated)	-2.0	22.6%	-18.1%	?	-9.5%	-0.4%
C=CC[C@H](CC(=O)N(CCO)Cc1ccccc1)C(=O)N[C@@H](COC(=O)[C@H](CC=C)CC(=O)OC(C)(C)C)Cc1c[nH]c2ccccc12	-61.8*	/	14.6µM*	16.4µM*	23.1µM*	/
CCCCNc1ccc(C(CC(N)=O)NC(=O)c2ccccc2)cc1[N+](=O)[O-] (configuration not stated)	-11.6	7.8%	18.4µM*	14.6µM*	5.1%	1.1%
O=C(CCC(=O)N1CCSc2ccccc21)NCc1ccccc1Cl	/	/	10.3µM*	?	/	/
CCCN(CC(=O)Nc1ccccc1OC)CC(=O)c1c(N)n(Cc2ccccc2)c(=O)n(C)c1=O	-13.9	/	?	?	/	/
CCOc1cccc2sc(N(CCCN(C)C)C(=O)c3ccc(S(=O)(=O)N(CC)Cc4ccccc4)cc3)nc12	-90.4*	?	?	?	5.7%	22.4µM*
O=C1c2ccccc2C(c2nnnn2-c2ccc3c(c2)OCCO3)N1CCCn1ccnc1 (configuration not stated)	1.8	/	-0.5%	-13.1%	/	/
CCCN(CCC)C(=O)Cn1c(=O)n(-c2ccc(Cl)c(Cl)c2)c(=O)c2c(C)c(C(=O)N(C)C)sc21	/	/	-15.7%	-6.0%	/	/
O=C(c1ccc(NS(=O)(=O)c2ccc3c(c2)OCCO3)cc1)N1CCCCC1	?	?	?	20.6µM*	23.1µM*	-27.4%
C[C@H](CO)N1C[C@H](C)[C@H](CN(C)C(=O)Nc2ccc3c(c2)OCCO3)OCc2cnnn2CCCC1=O	-3.1	/	9.6%	-5.8%	/	/
O=C(C1CCN(S(=O)(=O)c2cccs2)CC1)N1CCN(c2ccccc2O)CC1	-27.1	/	14.6µM*	?	-14.1%	/
O=c1oc2ccc(Br)cc2cc1S(=O)(=O)c1ccc(F)cc1	-77.8*	-14.5%	-3.8%	-112.2%	-11.6%	9.3%
Cc1ccc(S(=O)(=O)N2CCN(C(=O)c3cccc(-n4cccc4)c3)CC2)cc1	-7.7	/	16.4µM*	?	0.6%	/
CC(=NNC(=S)N1CCCC1)c1ccccn1	77.0	/	-82.6%	-90.0%	/	/
SMILES	IL1B secr inh	RORg inh	TDP1 cell CPT	DT40 TDP1 no CPT	ELG1 DNA repair	VP16 counter
C/C(CCc1ccccc1)=N\NC(=O)c1ccccc1[N+](=O)[O-]	13.3	-15.8%	2.8%	-4.9%	12.3%	-4.2%
COc1ccccc1N1CCN(S(=O)(=O)CCNC(=O)C(C)Oc2ccccc2)CC1 (configuration not stated)	-6.1	/	?	?	/	/
COc1cccc(C(=O)OC(C)C(=O)Nc2ccc3c(c2)OCO3)c1 (configuration not stated)	27.7	/	13µM*	8.2µM*	-7.5%	/
Cc1ccc(N(CC(=O)NC2CCCCC2)S(=O)(=O)c2c(C)nn(C)c2C)cc1	4.3	-31.9%	-1.8%	4.7%	0.0%	2.7%
CCCCn1c(-c2nonc2N)nc2ccccc21	35.0	?	?	?	?	-11.6%
COc1ccc(S(=O)(=O)N(C)C[C@H]2Oc3ccc(NS(=O)(=O)c4ccccc4)cc3C(=O)N([C@H](C)CO)C[C@@H]2C)cc1	?	/	-26.1%	-9.1%	?	/
COC(=O)c1cc(-c2ccccc2)sc1NC(=O)CN1C(=O)c2ccccc2C1=O	-62.2*	9.0%	-21.5%	-27.1%	3.2%	-4.3%
CCOC(=O)c1cc(C)sc1NC(=S)Nc1ccccc1	19.5	?	-17.5%	-13.8%	4.3%	3.16µM*
COc1ccc(CNC(=O)Cn2cccc2C(=O)c2ccccc2)cc1	2.2	39.9%	-22.4%	19.8%	?	15.3%
CCCCCCOC(=O)/C=C/c1c(C)[nH]c(=O)[nH]c1=O	31.0	31.0%	?	4.61µM*	-13.2%	-19.3%
CCOC(=O)C1(CCOc2ccccc2)CCN(Cc2cccc(OC)c2O)CC1	-84.9*	-10.4%	?	?	?	-15.4%
c1ccc(CN2CCC3CC2c2ccc(N4CCOCC4)cc23)cc1 (configuration not stated)	2.8	/	-9.5%	-29.9%	/	/
O=C(NC1=NCCS1)c1cc(Cl)ccc1Cl	-15.5	/	8.6%	5.0%	13.3%	/
Cc1nc(Cl)sc1C(=O)Nc1ccccc1	4.4	0.6%	7.8%	-24.9%	5.1%	-17.8%
CCC(=O)Nc1ccc(C)cc1-c1nc2ccccc2n(C(C)C(=O)Nc2ccccc2CC)c1=O (configuration not stated)	/	/	18.4µM*	20.6µM*	/	/
CCCCS(=O)(=O)N1CCC(C(=O)NCC2CCCO2)CC1 (configuration not stated)	-7.6	-23.6%	1.4%	4.9%	10.5%	-12.8%
CC1=CC2=NC(=O)/C(=C\c3cc(C)n(-c4ccccc4)c3C)C(=N)N2O1	9.7	7.8%	2.4%	-23.3%	-0.6%	-9.4%
